Hits are enriched below; roughly 7.9% of the tested compounds scored in any of these assays.
KB-3-1 cytotox = qHTS assay for MDR1-selective chemotherapeutics: Primary screen using the parental adenocarcinoma cell KB-3-1 | KB-3-1 viability, CellTiter-Glo ATP luminescence, 72 h | Potency, µM (top dose mostly 46.1 µM), hits mostly cytotoxic | actives 1.4% (n = 400,000) | AID 1347075, 2019; further: on the % scale 0 is the no-effect control and ±100 the full control effect; nearly all actives have a fitted effect of over 60% in size
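Cytotoxicity measured as CellTiter-Glo luminescence after 72 h at 37 C. Compound titrations were pinned onto drug-naive KB-3-1 parental adenocarcinoma cells grown in DMEM with 10% FBS, and normalized data fitted to concentration-response curves.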
HT1080 IDH1KD tx = qHTS for induction of synthetic lethality in tumor cells producing 2HG: qHTS for the HT-1080-IDH1KD cell line; HT-1080 IDH1 knockdown viability, ATP luminescence, 48 h; Potency, µM (doses to about 46.1 µM), inactives show at the highest dose activity, negative = toxicity, most hits filed as cytotoxic; AID 686971, 2013; actives 2% (n = 360,000);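 further: 0% = DMSO wells and -100% = cell-free medium wells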
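CellTiter-Glo luminescence after 48 h compound exposure at 37 degrees C of IDH1-knockdown HT-1080 cells in 5% FBS RPMI. %Activity scaled between DMSO wells and cell-free media wells, with curves fitted and assigned curve classes.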
HT1080NT lethal = qHTS for induction of synthetic lethality in tumor cells producing 2HG: qHTS for the HT-1080-NT fibrosarcoma cell line. HT-1080-NT fibrosarcoma viability, CellTiter-Glo ATP luminescence, 48 h. Potency, µM (highest dose often 46.1 µM), without a hit: at the highest dose activity, negative = less viability, usual class: cytotoxic. actives 1.6% (n = 360,000). AID 686970, 2013;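 further: NT is the 2HG producing partner of a matched IDH1 knockdown line; 0% = DMSO-treated cells and -100% = media-only wells without cells; nearly all actives have a fitted effect of over 55% in size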
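Fibrosarcoma NT cells, 750 per well in 5% FBS RPMI, were exposed to compound for 48 hours. Viability: CellTiter-Glo luminescence.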
KB-V1 cytotox = qHTS assay for MDR1-selective chemotherapeutics: Primary screen using the drug-selected MDR subline cells KB-V1 | AID 1347076, 2019 | Potency, µM (top dose mostly 46.1 µM), most hits filed as cytotoxic | KB-V1 MDR cells viability, CellTiter-Glo, 72 h | actives 3.4% (n = 400,000); further: on the % scale 0 is the no-effect control and ±100 the full control effect; nearly all actives have a fitted effect of over 60% in size
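KB-V1 cells (P-gp-expressing MDR subline of KB-3-1) in phenol-red-free DMEM with 10% FBS were exposed to library compounds over a concentration series for 72 h at 37 degrees C. Viability read by CellTiter-Glo luminescence; concentration-effect curves fitted after normalization.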
MCF10A rerep = A quantitative high throughput screen for small molecules that induce DNA re-replication in MCF 10a normal breast cells; Potency, µM (doses to about 46.1 µM), inactives show top-dose activity, positive = re-replication, hits mostly activators; MCF 10A DNA re-replication, Hoechst nuclear intensity, 48 h; actives 2.9% (n = 350,000); further: % of control where 0% means no effect; nearly all actives have a fitted effect of over 50% in size
SW480 rereplic = A quantitative high throughput screen for small molecules that induce DNA re-replication in SW480 colon adenocarcinoma cells. actives 1.8% (n = 340,000). Potency, µM (series often up to 46.1 µM), for inactives: at the highest dose re-replication activation, hits mostly activators. SW480 DNA re-replication, Hoechst DNA content imaging, 48 h. AID 624297, 2012; further: % of control where 0% means no effect; nearly all actives have a fitted effect of over 55% in size
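Image-based read-out: total Hoechst fluorescence of nuclei (405 nm excitation, 500-530 nm emission), with hits raising the fraction of high-intensity nuclei. SW480 colon cells incubated 48 hr with compounds at 37 C.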
* = called active by the depositor; [ ] = dose if it differs, or a comment. The call rests on the fitted dose curve; in most records, active means well fitted curve in the direction sought with a large enough effect; inconclusive means small, poorly fitted or top-dose-only effect, or another doubt; inactive means no such curve, though single readings can be large; an effect the other way counts as inactive or inconclusive. Potency means the concentration at half of the fitted maximal effect.

`O=C(CN1CCN(S(=O)(=O)c2ccccc2)CC1)NCc1ccccc1` gave KB-3-1 cytotox inactive, HT1080 IDH1KD tx 17.1%, HT1080NT lethal 10.9%, KB-V1 cytotox inactive, MCF10A rerep -54.1% and SW480 rereplic 25.2%.
For COc1ccc(NC(=S)c2ccncc2)cc1 the results were KB-3-1 cytotox inconclusive, HT1080 IDH1KD tx -7.7%, HT1080NT lethal 11.7%, KB-V1 cytotox 18.4µM*, MCF10A rerep -45.4% and SW480 rereplic inconclusive.
Screening CCOC(=O)c1c(C)oc2ccc(OCc3cc(C(=O)OC)oc3C)cc12 returned KB-3-1 cytotox inactive, HT1080 IDH1KD tx inconclusive, HT1080NT lethal -27.2%, KB-V1 cytotox inactive, MCF10A rerep 6.51µM* and SW480 rereplic 29.4%.
CCOC(=O)/C=C/C(=O)Nc1cc(S(=O)(=O)Nc2ccc(OC)cc2)ccc1N1CCOCC1 was read as KB-3-1 cytotox inactive, HT1080 IDH1KD tx -9.3%, HT1080NT lethal -13.9%, KB-V1 cytotox inactive, MCF10A rerep inconclusive and SW480 rereplic 16.4µM*.
For COc1ccccc1N1CCN(S(=O)(=O)CCNC(=O)C(C)Oc2ccccc2)CC1 (centres undefined) the results were KB-3-1 cytotox inactive, HT1080 IDH1KD tx -10.0%, HT1080NT lethal -9.2% and KB-V1 cytotox inactive.
CC(=O)c1nnn(-c2ccccc2C#N)c1C was read as KB-3-1 cytotox inactive, HT1080 IDH1KD tx 3.2%, HT1080NT lethal 13.4%, KB-V1 cytotox inactive, MCF10A rerep 1.8% and SW480 rereplic 0.1%.
For COc1ccc(C(=O)NCC(c2ccco2)N2CCc3ccccc32)c(OC)c1 (centres undefined) the results were KB-3-1 cytotox inactive, HT1080 IDH1KD tx -16.0%, HT1080NT lethal -0.2%, KB-V1 cytotox inconclusive, MCF10A rerep inconclusive and SW480 rereplic 18.5%.
Screening Cn1cnc([N+](=O)[O-])c1Sc1nc(N)nc2c1ncn2C1OC(CO)C(O)C1O (centres undefined) returned KB-3-1 cytotox inconclusive, HT1080 IDH1KD tx 1.3µM*, HT1080NT lethal 1.3µM*, KB-V1 cytotox 1.16µM*, MCF10A rerep 2.06µM* and SW480 rereplic 5.8µM*.
For CC(Sc1nnc(CN2CCCC2)n1Cc1ccccc1)C(=O)Nc1ccc(F)c(F)c1F (centres undefined) the results were KB-3-1 cytotox inactive, HT1080 IDH1KD tx -2.5%, HT1080NT lethal -1.7%, KB-V1 cytotox 1.03µM*, MCF10A rerep 24.7% and SW480 rereplic -2.9%.
For O=C(O)c1cccc(S(=O)(=O)NNc2ccccc2C(F)(F)F)c1 the results were KB-3-1 cytotox inactive, HT1080 IDH1KD tx 17.2%, HT1080NT lethal 13.6%, KB-V1 cytotox inactive, MCF10A rerep -5.3% and SW480 rereplic -31.9%.
`O=C(CCC1=NS(=O)(=O)c2ccccc2N1)NC1CCCCCCC1` gave KB-3-1 cytotox inactive, HT1080 IDH1KD tx -1.7%, HT1080NT lethal -2.4%, KB-V1 cytotox inactive, MCF10A rerep 3.4% and SW480 rereplic 7.1%.
For CCn1nc(NC(=O)CC(C)C)c2cc3cccc(C)c3nc21 the results were KB-3-1 cytotox inactive, HT1080 IDH1KD tx 8.8%, HT1080NT lethal 2.0%, KB-V1 cytotox inactive, MCF10A rerep 9.2µM* and SW480 rereplic 20.6µM*.
O=C/C(=C\Nc1ccccn1)c1nc2cc(Cl)ccc2o1 was read as KB-3-1 cytotox inactive, HT1080 IDH1KD tx -12.5%, HT1080NT lethal -18.2%, KB-V1 cytotox inactive, MCF10A rerep 15.8µM* and SW480 rereplic 2.4%.
`Cc1ccc(-c2[nH]c3ccccc3c2SCCN)cc1` gave KB-3-1 cytotox inactive, HT1080 IDH1KD tx -0.6%, HT1080NT lethal 0.0%, KB-V1 cytotox inactive, MCF10A rerep 0.4% and SW480 rereplic -1.4%.
Cc1ccc(CN2C(=O)N/C(=C/c3ccc(-c4ccc(C(=O)O)cc4)o3)C2=O)cc1 was read as KB-3-1 cytotox inactive, HT1080 IDH1KD tx 2.8%, HT1080NT lethal -5.3%, KB-V1 cytotox inactive, MCF10A rerep 8.2µM* and SW480 rereplic 4.61µM*.
`CC1(C(=O)NS(=O)(=O)c2ccc(C#N)cc2)CCN1C(=O)CCc1ccc(Cl)cc1Cl` (centres undefined) gave KB-3-1 cytotox inactive, HT1080 IDH1KD tx 11.2%, HT1080NT lethal 0.9% and KB-V1 cytotox inactive.
COc1cc(Cl)c(C)cc1NC(=O)c1cnc(N2CCCCC2)c2ccccc12 was read as KB-3-1 cytotox inactive and KB-V1 cytotox inactive.
C=CCn1c(-c2oc3nc(-c4ccccc4)cc(-c4ccccc4)c3c2N)n[nH]c1=S was read as KB-3-1 cytotox inactive, HT1080 IDH1KD tx 5.1%, HT1080NT lethal 2.9%, KB-V1 cytotox 9.2µM*, MCF10A rerep 7.31µM* and SW480 rereplic 8.2µM*.
Screening O=C(NC1CCCCC1)c1ccccc1C(F)(F)F returned KB-3-1 cytotox inactive, HT1080 IDH1KD tx 11.2%, HT1080NT lethal 8.2%, KB-V1 cytotox inactive, MCF10A rerep inconclusive and SW480 rereplic 5.2%[1.84 µM].
COc1ccccc1N1CCN(S(=O)(=O)c2ccc(-c3cnc(C4CC4)o3)cc2)CC1 was read as KB-3-1 cytotox inconclusive, HT1080 IDH1KD tx -9.7%, HT1080NT lethal 0.0%, KB-V1 cytotox inconclusive, MCF10A rerep inconclusive and SW480 rereplic -9.6%.
Screening Cc1cc(C(=O)COC(=O)c2ccc(O)cc2)c(C)n1CC1COc2ccccc2O1 (centres undefined) returned KB-3-1 cytotox inactive, HT1080 IDH1KD tx inconclusive, HT1080NT lethal inconclusive, KB-V1 cytotox inconclusive, MCF10A rerep 4.8% and SW480 rereplic 2.9%.
C=CCN(CC=C)S(=O)(=O)c1ccc(NC(=S)NC(=O)Cc2ccc(OC)cc2)cc1 was read as KB-3-1 cytotox inactive, HT1080 IDH1KD tx inconclusive, HT1080NT lethal -9.6%, KB-V1 cytotox 20.6µM*, MCF10A rerep 7.4% and SW480 rereplic 1.9%.
CCc1ccc(N2C(=O)CSC23C(=O)N(Cc2cccc(OC)c2)c2ccccc23)cc1 (centres undefined) was read as KB-3-1 cytotox inconclusive and KB-V1 cytotox 10.3µM*.

Compound activity (PubChem)
